Pf growth 48h: inhibits P. falciparum growth in the first generation, 48 h; P. falciparum luciferase growth in erythrocytes, 48 h; Potency, µM (series often up to 28.7 µM), hits mostly inhibitors; hit rate 5.9% among 310,000
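Luminescence readout; reporter = integrated firefly luciferase in P. falciparum. RBC culture at 2% hematocrit, 0.1% parasitemia final, 37 C/5% CO2; decreased signal taken as growth inhibition.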
Pf growth 96h: P. falciparum growth inhibition at 96 hours. Potency, µM (titrated, usually from 28.7 µM), hits mostly inhibitors. AID 504834. P. falciparum luciferase reporter growth, 96 h. hit rate 6.9% among 320,000
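Luminescence readout: decreased luciferase signal marks inhibited growth of reporter-expressing P. falciparum in infected red cells (2% hematocrit, 0.05% parasitemia final), exposed to compound two generations (96 h, 37 C, 5% CO2).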
AmpC detergent: blocks E. coli AmpC beta-lactamase in detergent assay. Potency, µM (top dose mostly 114 µM), usual class: inhibitors. AID 485294. hit rate 0.041% among 370,000. P00811. AmpC hydrolysis of nitrocefin, absorbance 480 nm, 0.01% Triton; note: nearly all actives have a fitted effect of over 25% in size
Target sequence (P00811 whole entry, looked up): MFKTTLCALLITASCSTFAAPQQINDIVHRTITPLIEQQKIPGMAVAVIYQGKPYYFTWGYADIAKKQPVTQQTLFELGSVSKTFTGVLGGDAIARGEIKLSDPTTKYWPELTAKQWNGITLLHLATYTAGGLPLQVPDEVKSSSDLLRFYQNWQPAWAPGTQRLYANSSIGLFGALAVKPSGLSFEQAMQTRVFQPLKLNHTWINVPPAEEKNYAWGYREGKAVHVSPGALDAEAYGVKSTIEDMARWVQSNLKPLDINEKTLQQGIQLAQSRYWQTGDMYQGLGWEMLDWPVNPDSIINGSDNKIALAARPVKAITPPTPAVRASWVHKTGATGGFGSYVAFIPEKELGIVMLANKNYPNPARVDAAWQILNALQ
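20 mM phosphate pH 7.0 + 0.01% (detergent screen) or 0.0001% Triton X-100; 5.3 nM AmpC reagent; cpd preinc 15 min RT; nitrocefin (800 uM stock) to start; A480 q20 s × 4 min; Activity was normalised to no-enzyme and no-compound control wells.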
Sm TGR block: inhibitors of Schistosoma mansoni thioredoxin glutathione reductase; Q962Y6; purified TGR, DTNB reduction, TNB absorbance 405 nm; Potency, µM (top dose mostly 114 µM), usual class: inhibitors; hit rate 3% among 360,000; AID 485364; note: nearly all actives have a fitted effect of over 60% in size
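Kinetic colorimetric format: TGR-catalysed, NADPH-driven DTNB reduction monitored via TNB absorbance. Enzyme dispensed at 20 nM; compound exposure 15 min at room temperature before reaction start.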
SARS PLP yeast: inhibitors of SARS-CoV papain-like protease in yeast. S. cerevisiae expressing SARS-CoV PLpro, growth rescue. Potency, µM (highest dose often 32.9 µM), actives largely listed as activators. hit rate 0.19% among 330,000. AID 485353; calls by dose curve; note: nearly all actives have a fitted effect of over 55% in size
AmpC inh no detg: inhibitors of E. coli AmpC beta-lactamase without detergent; AmpC nitrocefin hydrolysis, absorbance 480 nm, 0.0001% Triton; hit rate 0.52% among 330,000; P00811; Potency, µM (titrated, usually from 57.1 µM), usual class: inhibitors; AID 485341; note: nearly all actives have a fitted effect of over 20% in size
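AmpC (5.3 nM in the dispensed reagent) in 20 mM phosphate pH 7.0 with 0.01% (detergent screen) or 0.0001% Triton X-100 was preincubated with compounds for 15 min at room temperature. Nitrocefin was then added from an 800 uM solution, and hydrolysis was followed at 480 nm.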
Of the large screens only hits and unclear results are named; the others gave an inactive call. Shown are actives, neighbours in structure and some others; about 12% of the full set was active somewhere. Unless noted, calls come from the whole dose curve; as a rule, active = well fitted curve in the direction sought with a large enough effect; inconclusive = small, poorly fitted or top-dose-only effect, or another doubt; inactive = no such curve, though single readings can be large; an effect the other way counts as inactive or inconclusive.

COC(=O)C1=C(c2ccc(F)cc2OCc2ccccc2)C[C@@H]2CC[C@H]1N2C(=O)NCc1ccc(Br)cc1	Pf growth 48h 2.1µM, Pf growth 96h inconclusive
CC1CCc2cc(F)ccc2N1C(=O)CSc1nnc2c(n1)[nH]c1ccccc12 (stereo unspecified)	Pf growth 48h 1.47µM, Pf growth 96h inconclusive
CC(NCc1ccccc1Cl)C(O)c1ccccc1 (stereo unspecified)	Pf growth 48h 9.28µM, Pf growth 96h 7.38µM
Cc1cc(C)cc(NC(=S)N=Nc2c(O)n(C)c3ccc(S(=O)(=O)N4CCOCC4)cc23)c1	Pf growth 48h 2.1µM, Pf growth 96h inconclusive
O=C(/C=C/c1ccc(O)c(O)c1)O[C@H](Cc1ccc(O)c(O)c1)C(=O)O	AmpC detergent inconclusive, Sm TGR block 3.2µM, AmpC inh no detg inconclusive
CC(C)NS(=O)(=O)c1ccc(CCC(=O)NCc2ccncc2)cc1	none
CCc1ccc(NC(=O)c2cc(=O)c3ccc(C)c(C)c3o2)cc1	none (no result: Pf growth 48h, Pf growth 96h, SARS PLP yeast, AmpC inh no detg)
O=C(C1CC1)N1c2ccccc2Sc2ccccc21	Pf growth 48h 11.7µM, Sm TGR block inconclusive
CC1CN(c2nc3c(c(=O)n(Cc4ccc(Cl)c(Cl)c4)c(=O)n3C)n2C)CC(C)O1 (stereo unspecified)	Pf growth 48h 6.6µM (no result: Pf growth 96h)
CSc1nsc(SCC(=O)N2CCCCC2)n1	none
CCc1[nH]c(=O)c(C#N)c2c1CSC(C)(C)C2	Sm TGR block inconclusive
Cc1ccc(CN2CCC(Oc3cccc(C(=O)N(C)CCN(C)C)c3)CC2)cc1C	Pf growth 48h 9.28µM, AmpC detergent inconclusive, Sm TGR block inconclusive
CN(C)C(=O)C(Sc1ccc(S(=O)(=O)N2CCCC2)cn1)c1ccccc1 (stereo unspecified)	Pf growth 48h 15µM, Pf growth 96h inconclusive
CCN(CC)c1ccc(C(=O)OCC(=O)Nc2ccccc2-c2ccccc2)cc1	Pf growth 48h inconclusive, Pf growth 96h 10µM
CCOc1ccc(C(=O)NCC(=O)N2CCCC2)cc1	none
CCN(CC)CCCNc1nc(CN2CCOCC2)nc2sc3c(c12)CCC3	Pf growth 96h inconclusive
Cc1ccc(S(=O)(=O)N2CCN(C(=O)COC(=O)CC(C)c3ccccc3)CC2)c(C)c1 (stereo unspecified)	Pf growth 48h inconclusive, AmpC detergent inconclusive
CCOC(=O)c1sc2ncn(CC(=O)N(CC)CC)c(=O)c2c1C	Pf growth 96h inconclusive
Cc1ccc(OCC(=O)N(Cc2ccco2)c2ccccn2)cc1	none (no result: Pf growth 48h, Pf growth 96h, SARS PLP yeast, AmpC inh no detg)
CC(C)C(=O)N1CCN(c2ccc(NC(=O)c3ccc([N+](=O)[O-])o3)cc2)CC1	Pf growth 48h 4.65µM, Sm TGR block inconclusive
CCc1nc(N2CCN(C(=O)c3ccco3)CC2)c2c3c(sc2n1)CCCC3	Pf growth 48h inconclusive, Sm TGR block 56.2µM
C/C=C/Cn1c(SCCCc2ccccc2)nc2c1c(=O)[nH]c(=O)n2C	Pf growth 48h inconclusive, Pf growth 96h 0.93µM, AmpC detergent inconclusive
O=C(CNC(=O)c1cccc(F)c1)N/N=C/c1cc(Br)ccc1OC(=O)/C=C/c1ccco1	Pf growth 48h 13µM, Pf growth 96h 13µM, Sm TGR block inconclusive, AmpC inh no detg 16µM
O=C(Nc1ccc(SC(F)F)cc1)c1cc(-c2ccc3c(c2)OCCO3)on1	none (no result: Pf growth 48h, Pf growth 96h, SARS PLP yeast, AmpC inh no detg)
c1ccc(CNc2ncnc3ccccc23)cc1	Pf growth 48h inconclusive
O=C(NCC1CCCO1)c1ccc(S(=O)(=O)N2CCC(c3nc4ccc(Cl)cc4[nH]3)CC2)cc1 (stereo unspecified)	Pf growth 48h 13µM, AmpC detergent inconclusive
Cc1ccccc1NC(=S)N=Nc1c(O)n(C)c2ccc(S(=O)(=O)N3CCOCC3)cc12	Pf growth 48h 3.3µM, AmpC detergent inconclusive
N=c1c(S(=O)(=O)c2ccc(Cl)cc2)cc2c(=O)n3ccccc3nc2n1CCN1CCOCC1	Pf growth 48h inconclusive, AmpC detergent inconclusive, Sm TGR block 44.7µM
Nc1c(C(=O)NCc2ccco2)c2nc3ccccc3nc2n1CCN1CCOCC1	Sm TGR block 25.1µM (no result: Pf growth 48h)
N=c1c2c(n(Cc3ccc(F)cc3)c3c1CCC3)CCCC2	Pf growth 48h inconclusive
COc1cc(NS(=O)(=O)c2cnc(N)nc2)cc(OC)c1	none (no result: Pf growth 48h, Pf growth 96h, SARS PLP yeast, AmpC inh no detg)
